Assay results published in PubChem BioAssay (NCATS).
Records with an inconclusive call do not appear. Activity calls are given as the source filed them. Unless noted, calls follow the shape of the full dose curve.

Assays:
[1] = qHTS profiling of the MIPE4 collection as inhibitors of Plasmodium falciparum (3D7) proliferation (AID 743344; call rule not given here;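 also: scaled between DMSO vehicle wells and 0.29 µM artemisinin as full inhibition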); conditions: P. falciparum 3D7 in erythrocytes, SYBR Green DNA fluorescence, 72 h; at 28.5 µM unless noted
How it was run: (§1)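 Erythrocytes infected with P. falciparum (0.3% parasitemia, 2.5% hematocrit) incubated with compounds 72 h at 37 C, 5% CO2. Lysis with saponin/Triton buffer containing SYBR Green I, overnight at room temperature in the dark; DNA fluorescence (485/535 nm) normalised to 0.29 uM artemisinin and DMSO.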

[2] = qHTS profiling of the MIPE4 collection as inhibitors of Plasmodium falciparum (DD2) proliferation (AID 743345; call rule not given here); conditions: P. falciparum Dd2 in erythrocytes, SYBR Green DNA, 72 h; at 28.5 µM unless noted
How it was run: as §1

[3] = qHTS for Inhibitors of the Functional Ribonucleoprotein Complex (vRNP) of Lassa (LASV) Arenavirus: LASV Primary Screen - GLuc reporter signal (AID 1347082; calls by dose curve; tested in HEK293 reporter line; also: % is scaled to controls: 0 for no effect and ±100 for the full control effect; nearly all actives have a fitted effect of over 60% in size)
[4] = qHTS for Inhibitors of the Functional Ribonucleoprotein Complex (vRNP) of Lassa (LASV) Arenavirus: Viability assay - alamar blue signal for LASV Primary Screen (AID 1347083; calls by dose curve; tested in HEK293 reporter line; also: % is scaled to controls: 0 for no effect and ±100 for the full control effect; nearly all actives have a fitted effect of over 80% in size)
[5] = qHTS for Inhibitors of the Functional Ribonucleoprotein Complex (vRNP) of Lymphocytic Choriomeningitis Arenaviruses (LCMV): Viability assay - alamar blue signal for LCMV Primary Screen (AID 1347085; calls by dose curve; tested in HEK293 reporter line; also: % is scaled to controls: 0 for no effect and ±100 for the full control effect; nearly all actives have a fitted effect of over 80% in size)
[6] = molecular target: Nucleoprotein (Lymphocytic choriomeningitis virus (strain Armstrong)) (UniProt P09992); test: qHTS for Inhibitors of the Functional Ribonucleoprotein Complex (vRNP) of Lymphocytic Choriomeningitis Arenaviruses (LCMV): LCMV Primary Screen - GLuc reporter signal (AID 1347086); also: % is scaled to controls: 0 for no effect and ±100 for the full control effect; nearly all actives have a fitted effect of over 70% in size
[7] = Primary qHTS for Huh7 cytotoxicity: counterscreen for inhibitors of MERS-S pseudotyped particle cell entry (AID 1479147); conditions: outcome: dose series up to 57.1 µM unless noted
[8] = Primary qHTS for inhibitors of MERS-S pseudo-typed particle cell entry (AID 1479149); also: nearly all actives have a fitted effect of over 60% in size; as to activity change, negative = inhibition: % is scaled to controls: 0 for no effect and ±100 for the full control effect
[9] = Primary qHTS for Vero E6 cytotoxicity: counterscreen for inhibitors of SARS-S pseudo-typed particle cell entry (AID 1479150); conditions: outcome: dose series up to 57.1 µM unless noted
[10] = Cytotoxicity counterscreen for inhibitors of SARS-CoV-2 cell entry (AID 1645845); also: nearly all actives have a fitted effect of over 50% in size
How it was run: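 Expi293F/hACE2 cells seeded overnight; cpd pin-transferred in DMSO, 1 h preincubation, + media, 48 h 37 C 5% CO2; ATPLite 1step luminescence; normalized to cells and no cells.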

[11] = Primary qHTS to identify inhibitors of SARS-CoV-2 cell entry (AID 1645846); conditions: activity change, negative = inhibition: at 57.1 µM (top of the series) unless noted; also: nearly all actives have a fitted effect of over 45% in size
How it was run: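 Luminescence readout (Bright-Glo luciferase) 48 h after pseudoparticle addition. HEK293-ACE2 cells, 1500/well; compound pre-incubation 1 h; Normalized to spike PP and bald PP.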

CRL-7250 = normal cell line; test: qHTS assay to identify novel small-molecules to repurpose for Merkel cell carcinoma treatment (AID 1296009; active = well fitted curve in the direction sought with a large enough effect; an effect the other way counts as inactive or inconclusive; also: nearly all actives have a fitted effect of over 60% in size); conditions: MCC and control cell lines, CellTiter-Glo viability, 72 h; series mostly up to 92 µM
How it was run: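 Cells exposed to NPC (8-point) and MIPE (11-point) compound dilutions for 72 hr at 37 degree celsius; viability read by CellTiter-Glo luminescence, normalized to no-cell and DMSO in-plate controls.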

[12] = Inducers of the Endoplasmic Reticulum Stress Response (ERSR) in human glioma: Validation (AID 504836; active = well fitted curve in the direction sought with a large enough effect; an effect the other way counts as inactive or inconclusive; also: 0% is about no effect)
How it was run: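 Stably transfected U87-MG human glioma cells carrying a GRP78-based luminescent sensor were seeded at 1000 cells/well, pin-dosed with compounds and incubated 16 h. Luciferase reagent was then added, and end-point luminescence was read after 10 min at room temperature.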

[13] = Confirmatory qHTS for VERO E6 Cytotoxicity Assay: Counterscreen for SARS-CoV-2 CPE Assay (AID 1508605); also: % is scaled to controls: 0 for no effect and ±100 for the full control effect; nearly all actives have a fitted effect of over 60% in size
[14] = Confirmatory qHTS for activators (rescue) of SARS-CoV-2 Cytopathic Effect (CPE) (AID 1508606); also: nearly all actives have a fitted effect of over 70% in size; also: potency is read from the fitted curve at half-maximal effect
[15] = qHTS Assay for Lipid Storage Modulators (AID 1519); conditions: Drosophila S3 cells, BODIPY lipid droplet/cell ratio, laser cytometry, cells loaded with oleic acid; as to activity change, negative = inhibition: % is scaled to controls: 0 for no effect and ±100 for the full control effect
How it was run: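 Cells seeded at 5,000 per well were treated with compounds over a concentration series and loaded with oleic acid (400 uM, as added). Lipid droplet fluorescence (488 nm excitation, 500-530 nm channel) was read by laser-scanning cytometry and normalized to 20 uM Triacsin C.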

Sequence of Nucleoprotein (Lymphocytic choriomeningitis virus (strain Armstrong)) (P09992 whole entry, looked up): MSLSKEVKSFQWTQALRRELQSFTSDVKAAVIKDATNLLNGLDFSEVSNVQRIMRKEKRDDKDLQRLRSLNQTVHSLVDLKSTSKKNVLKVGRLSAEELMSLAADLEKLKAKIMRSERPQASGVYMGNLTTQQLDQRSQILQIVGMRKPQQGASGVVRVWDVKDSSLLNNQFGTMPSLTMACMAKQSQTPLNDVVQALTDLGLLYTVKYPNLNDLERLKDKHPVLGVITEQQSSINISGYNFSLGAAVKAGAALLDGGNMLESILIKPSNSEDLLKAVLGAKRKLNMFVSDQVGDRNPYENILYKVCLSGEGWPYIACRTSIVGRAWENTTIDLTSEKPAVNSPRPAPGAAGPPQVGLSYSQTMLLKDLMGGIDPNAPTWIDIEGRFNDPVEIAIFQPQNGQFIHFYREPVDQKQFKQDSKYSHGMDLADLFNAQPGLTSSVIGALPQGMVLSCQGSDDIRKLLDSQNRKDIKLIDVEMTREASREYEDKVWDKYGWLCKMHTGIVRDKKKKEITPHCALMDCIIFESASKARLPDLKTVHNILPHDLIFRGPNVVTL

COc1ccc(C2(C#N)CCC(C(=O)O)CC2)cc1OC1CCCC1 (configuration not stated)
-18.7%: activity change, negative = inhibition [11]
91.7%: parasite growth, % of DMSO control [1]
inactive: Potency [3] | Potency [4] | Potency [5] | Potency [6] | outcome [7] | Potency [8] | outcome [9] | Potency [10] | Potency [11] | Potency (CRL-7250)
101%: parasite growth remaining, % of DMSO control (lower = more inhibition) [2]

N#Cc1ccc(Oc2ccc3c(c2)COB3O)cc1
-3.74%: activity change, negative = inhibition [11]
inactive: Potency [3] | Potency [4] | Potency [5] | Potency [6] | outcome [7] | Potency [8] | Potency [10] | Potency [11] | Potency (CRL-7250)

OC(CCN1CCCCC1)(c1ccccc1)C1CCCCC1 (configuration not stated)
inactive: outcome [12] | Potency [3] | Potency [4] | Potency [5] | Potency [6] | outcome [7] | outcome [9] | Potency [10] | Potency (CRL-7250)

COC(=O)N1CCN(Cc2cccc(NC(=O)Nc3ccc(C)nc3)c2F)CC1
inactive: Potency [3] | Potency [4] | Potency [5] | Potency [6] | Potency [10] | Potency (CRL-7250)

CNC(=O)c1ccc(-c2cnc3ncc(Cc4ccc5ncccc5c4)n3n2)cc1F
inactive: Potency [3] | Potency [4] | Potency [5] | Potency [6] | Potency [10] | Potency (CRL-7250)

CCOC(=O)c1c(CSc2ccccc2)n(C)c2cc(Br)c(O)c(CN(C)C)c12
active: Potency [14] 11.2 µM
inactive: Potency [3] | Potency [4] | Potency [5] | Potency [6] | Potency [13] | Potency [10] | Potency (CRL-7250)

c1ccc(CNc2nc(N3CCOc4ccccc43)nc3c2CCCC3)cc1
inactive: Potency [3] | Potency [4] | Potency [5] | Potency [6] | Potency [10] | Potency (CRL-7250)

Cc1ccc(CN2CCNCC2)cc1NC(=O)CNc1ccc(F)c(F)c1
inactive: Potency [3] | Potency [4] | Potency [5] | Potency [6] | Potency [10] | Potency [11] | Potency (CRL-7250)

Cc1cnc(-c2cc(N3CCN(C(=O)CCS(C)(=O)=O)CC3)ncc2Cl)c(C)c1
inactive: Potency [3] | Potency [4] | Potency [5] | Potency [6] | Potency [10] | Potency (CRL-7250)
-19%: activity change, negative = inhibition [11]

CCCCCCCCCCCCc1ccc(S(=O)(=O)Nc2nncs2)cc1
inactive: Potency [3] | Potency [4] | Potency [5] | Potency [6] | Potency [13] | Potency [14] | Potency [10] | Potency (CRL-7250)
-14.7%: activity change, negative = inhibition [11]

CN(C)CC(=O)N1CCC(c2ccc(NC(=O)c3ncc(C#N)[nH]3)c(C3=CCCCC3)c2)CC1
inactive: Potency [3] | Potency [4] | Potency [5] | Potency [6] | Potency [10] | Potency (CRL-7250)

CN1[C@H]2CC(OC(=O)[C@@H](CO)c3ccccc3)C[C@H]1[C@H]1O[C@H]12 (some centres not stated)
inactive: activity change, negative = inhibition ([15]; at 25.7 µM (top of the series)) -0.085% | Potency [3] | Potency [4] | Potency [5] | Potency [6] | Potency (CRL-7250)
96.6%: parasite growth, % of DMSO control [1]
10.6%: max response ([15]; measured here: lipid channel max response)
9.59%: max response ([15]; measured here: cell count channel max response)
107%: parasite growth remaining, % of DMSO control (lower = more inhibition) [2]
